In the supplement of paper PMC8728848:
Many of the other results were omitted from the sample, so the strongest signals are more common in it than they were.

Columns and labels:
Experiment in all cases: glycan array binding signal (z-score within array); higher = stronger binding
Conditions in all cases: glycan notation: IUPAC condensed, linker removed
[1] = target: Fuc(a1-2)Gal(b1-3)[Fuc(a1-4)]GlcNAc(b1-3)[Fuc(a1-3)[Gal(b1-4)]GlcNAc(b1-6)]Gal(b1-4)Glc
How it was run: (§1)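 Glycan array binding is given as a within-array Z-score, which can be read as non-binding when negative. The arrays, 3228 of them, came from the Consortium for Functional Glycomics database and were retained only where the protein sequence was available. Z-scores were averaged across arrays of the same protein sequence at different concentrations or buffers and across linkers.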

[2] = target: Fuc(a1-2)[Gal(a1-3)]Gal(b1-3)GalNAc(b1-3)Gal(a1-4)Gal(b1-4)Glc
How it was run: as §1

[3] = target: Fuc(a1-2)[Gal(a1-3)]Gal(b1-4)GlcNAc(b1-3)GalNAc
How it was run: as §1

[4] = target: Fuc(a1-2)[GalNAc(a1-3)]Gal(b1-3)GlcNAc(b1-3)GalNAc
How it was run: as §1

[5] = target: Fuc(a1-3)[Gal(b1-4)]GlcNAc
How it was run: as §1

[6] = target: Fuc(a1-3)[Gal3S(b1-4)]Glc
How it was run: as §1

Gal(a1-3)GalNAc = target: Gal(a1-3)GalNAc
How it was run: as §1

Gal(a1-4)GlcNAc = target: Gal(a1-4)GlcNAc
How it was run: as §1

[7] = target: Gal(b1-3)GlcNAc(b1-3)GalNAc
How it was run: as §1

[8] = target: Gal(b1-3)GlcNAc(b1-6)[Gal(b1-3)]GalNAc
How it was run: as §1

[9] = target: Gal(b1-3)[Fuc(a1-4)]GlcNAc(b1-2)Man
How it was run: as §1

[10] = target: Gal(b1-3)[Fuc(a1-4)]GlcNAc(b1-6)GalNAc
How it was run: as §1

[11] = target: Gal(b1-4)GlcNAc(a1-6)Gal(b1-4)GlcNAc
How it was run: as §1

[12] = target: Gal(b1-4)GlcNAc(b1-2)Man(a1-3)[Gal(b1-4)GlcNAc(b1-2)Man(a1-6)]Man(b1-4)GlcNAc(b1-4)GlcNAc
How it was run: as §1

[13] = target: Gal(b1-4)GlcNAc(b1-2)[Gal(b1-4)GlcNAc(b1-4)]Man(a1-3)[GlcNAc(b1-4)][Gal(b1-4)GlcNAc(b1-2)[Gal(b1-4)GlcNAc(b1-6)]Man(a1-6)]Man(b1-4)GlcNAc(b1-4)GlcNAc
How it was run: as §1

[14] = target: Gal(b1-4)GlcNAc(b1-6)[Gal(b1-3)]GalNAc
How it was run: as §1

[15] = target: Gal3S(b1-4)[Fuc(a1-3)]GlcNAc
How it was run: as §1

Gal4S(b1-4)GlcNAc = target: Gal4S(b1-4)GlcNAc
How it was run: as §1

Gal6S(b1-3)GlcNAc6S = target: Gal6S(b1-3)GlcNAc6S
How it was run: as §1

[16] = target: GlcNAc(a1-4)Gal(b1-4)GalNAc
How it was run: as §1

[17] = target: GlcNAc(b1-3)Gal(b1-4)GlcNAc(b1-3)Gal(b1-4)GlcNAc(b1-3)Gal(b1-4)GlcNAc(b1-2)Man(a1-3)[GlcNAc(b1-3)Gal(b1-4)GlcNAc(b1-3)Gal(b1-4)GlcNAc(b1-3)Gal(b1-4)GlcNAc(b1-2)Man(a1-6)]Man(b1-4)GlcNAc(b1-4)GlcNAc
How it was run: as §1

[18] = target: GlcNAc(b1-3)Gal(b1-4)GlcNAc(b1-3)Gal(b1-4)GlcNAc(b1-3)Gal(b1-4)GlcNAc(b1-3)Gal(b1-4)GlcNAc(b1-2)[GlcNAc(b1-3)Gal(b1-4)GlcNAc(b1-3)Gal(b1-4)GlcNAc(b1-3)Gal(b1-4)GlcNAc(b1-3)Gal(b1-4)GlcNAc(b1-6)]Man(a1-6)[GlcNAc(b1-3)Gal(b1-4)GlcNAc(b1-3)Gal(b1-4)GlcNAc(b1-3)Gal(b1-4)GlcNAc(b1-3)Gal(b1-4)GlcNAc(b1-2)Man(a1-3)]Man(b1-4)GlcNAc(b1-4)[Fuc(a1-6)]GlcNAc
How it was run: as §1

[19] = target: Man(a1-2)Man(a1-2)Man(a1-3)Man
How it was run: as §1

[20] = target: Man(a1-2)Man(a1-2)Man(a1-6)[Man(a1-3)]Man
How it was run: as §1

Man(a1-2)Man(a1-3)Man = target: Man(a1-2)Man(a1-3)Man
How it was run: as §1

[21] = target: Man(a1-2)Man(a1-3)[Man(a1-2)Man(a1-6)]Man(a1-6)[Man(a1-2)Man(a1-2)Man(a1-3)]Man
How it was run: as §1

[22] = target: Man(a1-2)Man(a1-3)[Man(a1-2)Man(a1-6)]Man(a1-6)[Man(a1-2)Man(a1-2)Man(a1-3)]Man(b1-4)GlcNAc(b1-4)GlcNAc
How it was run: as §1

[23] = target: Man(a1-2)Man(a1-3)[Man(a1-6)]Man(a1-6)[Man(a1-2)Man(a1-3)]Man(b1-4)GlcNAc(b1-4)GlcNAc
How it was run: as §1

[24] = target: Man(a1-2)Man(a1-6)[Man(a1-3)]Man(a1-6)[Man(a1-2)Man(a1-2)Man(a1-3)]Man
How it was run: as §1

[25] = target: Man(a1-2)Man(a1-6)[Man(a1-3)]Man(a1-6)[Man(a1-2)Man(a1-2)Man(a1-3)]Man(b1-4)GlcNAc(b1-4)GlcNAc
How it was run: as §1

[26] = target: Man(a1-3)[Man(a1-6)]Man(a1-6)[Man(a1-2)Man(a1-3)]Man(b1-4)GlcNAc(b1-4)GlcNAc
How it was run: as §1

[27] = target: Man(a1-3)[Man(a1-6)]Man(a1-6)[Man(a1-3)]Man(b1-4)GlcNAc(b1-4)GlcNAc
How it was run: as §1

[28] = target: Man(a1-3)[Man(a1-6)]Man(b1-4)GlcNAc(b1-4)GlcNAc
How it was run: as §1

Man(a1-6)Man = target: Man(a1-6)Man
How it was run: as §1

[29] = target: Neu5Ac(a2-3)Gal(b1-4)GlcNAc(b1-2)Man(a1-3)[GlcNAc(b1-4)][Neu5Ac(a2-3)Gal(b1-4)GlcNAc(b1-2)Man(a1-6)]Man(b1-4)GlcNAc(b1-4)GlcNAc
How it was run: as §1

[30] = target: Neu5Ac(a2-3)Gal(b1-4)GlcNAc(b1-3)Gal(b1-4)[Fuc(a1-3)]GlcNAc
How it was run: as §1

[31] = target: Neu5Ac(a2-3)Gal(b1-4)GlcNAc(b1-6)[Neu5Ac(a2-3)Gal(b1-3)]GalNAc
How it was run: as §1

[32] = target: Neu5Ac(a2-3)[GalNAc(b1-4)]Gal(b1-4)Glc
How it was run: as §1

[33] = target: Neu5Ac(a2-6)Gal(b1-4)GlcNAc(b1-2)Man(a1-3)[Gal(b1-4)GlcNAc(b1-2)Man(a1-6)]Man(b1-4)GlcNAc(b1-4)GlcNAc
How it was run: as §1

[34] = target: Neu5Ac(a2-6)Gal(b1-4)GlcNAc(b1-2)Man(a1-3)[GlcNAc(b1-2)Man(a1-6)]Man(b1-4)GlcNAc(b1-4)GlcNAc
How it was run: as §1

[35] = target: Neu5Ac(a2-6)Gal(b1-4)GlcNAc(b1-3)Gal(b1-3)GlcNAc
How it was run: as §1

Neu5Ac(a2-6)GalNAc = target: Neu5Ac(a2-6)GalNAc
How it was run: as §1

[36] = target: Neu5Ac(a2-6)GlcNAc(b1-4)GlcNAc(b1-4)GlcNAc
How it was run: as §1

B1: Banana lectin (Musa acuminata) (protein)
chain: MNGAIKVGAWGGNGGSAFDMGPAYRIISVKIFSGDVVDAVDVTFTYYGKTETRHFGGSGGTPHEIVLQEGEYLVGMKGEFGNYHGVVVVGKLGFSTNKKSYGPFGNTGGTPFSLPIAAGKISGFFGRGGDFIDAIGVYLEP
For B1, the “glycan array binding signal (z-score)” value [1] was -0.195, the “glycan array binding signal (z-score)” value [2] was -0.195 and the “glycan array binding signal (z-score)” value [3] was -0.195. For the same binder, the “glycan array binding signal (z-score)” value [4] was -0.188, the “glycan array binding signal (z-score)” value [5] was -0.193 and the “glycan array binding signal (z-score)” value [6] was -0.192. For the same binder, the “glycan array binding signal (z-score)” value (Gal(a1-3)GalNAc) was -0.194, the “glycan array binding signal (z-score)” value (Gal(a1-4)GlcNAc) was -0.194 and the “glycan array binding signal (z-score)” value [7] was -0.195. For the same binder, the “glycan array binding signal (z-score)” value [8] was -0.173, the “glycan array binding signal (z-score)” value [9] was -0.19 and the “glycan array binding signal (z-score)” value [10] was -0.19. The “glycan array binding signal (z-score)” value [11] was -0.196, the “glycan array binding signal (z-score)” value [12] was -0.161 and the “glycan array binding signal (z-score)” value [13] was -0.197. For the same binder, the “glycan array binding signal (z-score)” value [14] was -0.193, the “glycan array binding signal (z-score)” value [15] was -0.19 and the “glycan array binding signal (z-score)” value (Gal4S(b1-4)GlcNAc) was -0.195. The “glycan array binding signal (z-score)” value (Gal6S(b1-3)GlcNAc6S) was -0.195, the “glycan array binding signal (z-score)” value [16] was -0.174 and the “glycan array binding signal (z-score)” value [17] was -0.179. For the same binder, the “glycan array binding signal (z-score)” value [18] was -0.139, the “glycan array binding signal (z-score)” value [19] was 3.39 and the “glycan array binding signal (z-score)” value [20] was 8.43. The “glycan array binding signal (z-score)” value (Man(a1-2)Man(a1-3)Man) was 5.44, the “glycan array binding signal (z-score)” value [21] was 7.92 and the “glycan array binding signal (z-score)” value [22] was 3.85. The “glycan array binding signal (z-score)” value [23] was 6.18, the “glycan array binding signal (z-score)” value [24] was 6.72 and the “glycan array binding signal (z-score)” value [25] was 7.63. For the same binder, the “glycan array binding signal (z-score)” value [26] was 5.95, the “glycan array binding signal (z-score)” value [27] was 3.55 and the “glycan array binding signal (z-score)” value [28] was 7.64. For the same binder, the “glycan array binding signal (z-score)” value (Man(a1-6)Man) was -0.076, the “glycan array binding signal (z-score)” value [29] was -0.191 and the “glycan array binding signal (z-score)” value [30] was -0.195. For the same binder, the “glycan array binding signal (z-score)” value [31] was -0.194, the “glycan array binding signal (z-score)” value [32] was -0.193 and the “glycan array binding signal (z-score)” value [33] was -0.142. For the same binder, the “glycan array binding signal (z-score)” value [34] was -0.102, the “glycan array binding signal (z-score)” value [35] was -0.194 and the “glycan array binding signal (z-score)” value (Neu5Ac(a2-6)GalNAc) was -0.192. The “glycan array binding signal (z-score)” value [36] was -0.194.
